IDH1 R132H inh: qHTS for Inhibitors of mutant isocitrate dehydrogenase 1 (IDH1): qHTS; IDH1-R132H enzyme, NADPH consumption, diaphorase/resazurin fluorescence; Potency, µM (titrated, usually from 76.6 µM), without a hit: top-dose activity change, negative = inhibition, usual class: inhibitors; actives 0.093% (n = 390,000); note: % is set by controls: 0 for no effect and ±100 for the full control effect; nearly all actives have a fitted effect of over 65% in size
Target sequence (O75874 whole entry R132H, stated change not applied): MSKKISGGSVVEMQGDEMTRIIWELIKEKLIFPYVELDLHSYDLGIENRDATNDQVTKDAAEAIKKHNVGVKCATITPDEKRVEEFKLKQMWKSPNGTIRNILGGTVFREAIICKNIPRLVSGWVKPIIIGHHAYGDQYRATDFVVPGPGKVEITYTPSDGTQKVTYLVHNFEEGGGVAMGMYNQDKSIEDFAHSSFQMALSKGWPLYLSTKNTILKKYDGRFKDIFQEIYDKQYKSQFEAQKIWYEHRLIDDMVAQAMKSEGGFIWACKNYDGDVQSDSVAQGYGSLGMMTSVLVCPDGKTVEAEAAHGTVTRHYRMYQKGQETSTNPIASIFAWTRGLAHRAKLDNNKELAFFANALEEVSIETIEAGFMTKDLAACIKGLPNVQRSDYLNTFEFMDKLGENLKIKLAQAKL
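IDH1-R132H (0.5 ug/mL dispensed) in pH 7.5 Tris buffer was preincubated 30 min with compound, then given a substrate mix of 0.016 mM NADPH and 2 mM alpha-KG for 80 min at room temperature; remaining NADPH was read by diaphorase/resazurin fluorescence.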
ELG1 DNA repair: qHTS screen for small molecules that inhibit ELG1-dependent DNA repair in human embryonic kidney (HEK293T) cells expressing luciferase-tagged ELG1; Potency, µM (doses to about 46.1 µM), inactives show at the highest dose activity change, negative = inhibition, usual class: inhibitors; actives 2.3% (n = 330,000); HEK293T ELG1-luciferase reporter, luminescence, 16 h; DNA damage induced by 5-fluorouridine; note: % is set by controls: 0 for no effect and ±100 for the full control effect; nearly all actives have a fitted effect of over 55% in size
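HEK293T cells expressing luciferase-tagged ELG1 (2,000/well) received 5-Fluorouridine plus compound or DMSO for 16 hr at 37 °C. Luciferase was read by ONE-Glo luminescence after 30 min at room temperature.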
A549 viability: Nrf2 qHTS screen for inhibitors: counterscreen for cytotoxicity; AID 504648, 2011; actives 0.16% (n = 390,000); A549 ARE-Fluc cells, CellTiter-Fluor viability, 18-24 h; Potency, µM (titrated, usually from 46 µM), inactives show top-dose activity change, negative = cytotoxicity, actives largely listed as inhibitors; note: % is set by controls: 0 for no effect and ±100 for the full control effect
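A549 ARE-Fluc cells in 5% FBS OPTI-MEM, 5000 cells/well, rested 2 h then exposed to compounds in concentration-response for 18-24 h at 37 °C. Viability by CellTiter-Fluor fluorescence (Ex 405/Em 525) after 30 min; luciferase luminescence (BugLite, 15 min, RT) read afterwards.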
Nrf2 block: Nrf2 qHTS screen for inhibitors | A549 ARE-Fluc reporter, luciferase luminescence, 18-24 h | Potency, µM (top dose mostly 46 µM), without a hit: at the top dose activity change, negative = inhibition, actives largely listed as inhibitors | actives 2.1% (n = 360,000) | AID 504444, 2011; note: % is set by controls: 0 for no effect and ±100 for the full control effect; nearly all actives have a fitted effect of over 60% in size
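A549 ARE_Fluc cells (5000/well, 5% FBS OPTI-MEM) pre-incubated 2 h, then treated with compounds 18-24 h at 37C/5% CO2 in concentration-response. CellTiter-Fluor viability read first; BugLite luciferase luminescence after 15 min at room temperature gives Nrf2 activity.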
Nrf2 activator: qHTS of Nrf2 Activators. AREc32 ARE-luciferase reporter (MCF7-derived line), luminescence, 24 h. Potency, µM (titrated, usually from 46.1 µM), for the others: top-dose activation, usual class: activators. actives 0.31% (n = 410,000). AID 624171, 2012; note: % of control where 0% means no effect; nearly all actives have a fitted effect of over 65% in size
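AREc32 cells carrying an ARE-driven firefly luciferase reporter were seeded at 1000 cells/well in OPTI-MEM with 5% FBS, then exposed to compound for 24 hr at 37 deg C. Luminescence was read with Steady-Glo after 30 min at RT.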
Numbers without * were called inactive; ? = inconclusive; · = no result shown. Rows were chosen to be rich in hits. Some 3.8% of all compounds tested hit in one or more screens of this group. Calls come from the whole dose curve; as a rule, active = well fitted curve in the direction sought with a large enough effect; inconclusive = small, poorly fitted or top-dose-only effect, or another doubt; inactive = no such curve, though single readings can be large; an effect the other way counts as inactive or inconclusive. Potency is the fitted concentration of half-maximal effect.

SMILES	IDH1 R132H inh	ELG1 DNA repair	A549 viability	Nrf2 block	Nrf2 activator
CCCC1=Nc2cc(C(=O)NCCc3ccc(OCC)cc3)ccc2Sc2ccccc21	-8%	·	-6%	?	0%
CCCCN1C(=O)NC(=O)C2(Cc3c(nc4c(C)cccn4c3=O)N3CCc4ccccc4C32)C1=O (stereo unspecified)	-20%	21µM*	-28%	?	3%
COc1ccccc1OCCNC(=O)c1cc(=O)[nH]c2ccccc12	3%	?	-16%	?	-1%
O=C(NCc1cccnc1)Nc1ccccc1Cl	-5%	13%	5%	5%	0%
CC(c1nc2ccccc2c(=O)[nH]1)N(C)CCOc1ccc(Cl)cc1 (stereo unspecified)	-2%	?	12%	0%	1%
CCC1CN2CCc3cc(OC)c(OC)cc3C2CC1CC1NCCc2c1[nH]c1ccc(O)cc21 (stereo unspecified)	3%	·	1.2µM*	0.52µM*	-2%
CCC(=Nc1ccc(Cc2ccncc2)cc1)c1c(O)n(C)c(=O)n(C)c1=O	-1%	7.3µM*	4%	-5%	0%
COc1ccc(NC(=O)CCOc2cc(C)ccc2C)cc1S(=O)(=O)N1CCCCC1	0%	23µM*	-28%	?	2%
Cc1ccc(S(=O)(=O)c2nnn3c2nc(N2CCC(C(N)=O)CC2)c2cc(Cl)ccc23)cc1C	-2%	·	-5%	?	0%
O=P(Nc1ccccc1)(Nc1ccccc1)Oc1cccc(Cl)c1	3%	16µM*	?	?	0%
O=P(Nc1ccccc1)(Nc1ccccc1)Oc1ccccc1	1%	?	-6%	-16%	0%
C[C@]12CC[C@H](N)CC1=CCC1C2CC[C@@]2(C)C1CC[C@@H]2O (stereo partly specified)	-4%	16µM*	-20%	?	6%
Clc1cccc(Cl)c1Cn1nnc(N2CCCC2)n1	3%	?	3%	29%	4%
CCOc1ccc(CCNC(=O)c2cnc3sc(N4CCCC4)nn3c2=O)cc1	-3%	·	-15%	12µM*	-1%
CCCCCn1c(=O)c(C(=O)NCc2ccc(Cl)cc2)c(O)c2ccccc21	-5%	-8%	-2%	?	0%
Cc1cscn1	12%	?	0%	12%	2%
CCN(CC)CCOC(=O)c1ccc(NC(=O)CCn2c(=O)oc3ccccc32)cc1	4%	·	?	2%	0%
CCC(=NCc1ccc(F)cc1)c1c(O)n(C)c(=O)n(C)c1=O	7%	7.9µM*	-23%	?	0%
COc1ccc(NP(=O)(Oc2ccccc2OC)Oc2ccccc2OC)cc1	1%	21µM*	-15%	?	0%
CN(N=O)c1cc(O)ccc1O	·	·	?	-6%	·
CCC(=NCCC(c1ccccc1)c1ccccc1)c1c(O)n(C)c(=O)n(C)c1=O	-10%	?	2%	-22%	-1%
COc1ccc(-c2nc(NC(=O)Cn3c(=O)oc4ccccc43)sc2C)cc1	-11%	?	-17%	18µM*	4%
CN(C)c1c([N+](=O)[O-])cc(N2C(=O)C=CC2=O)cc1[N+](=O)[O-]	2%	·	?	?	-1%
CC(C)OP(=O)(Oc1ccc(C(O)C(Cl)(Cl)Cl)cc1)OC(C)C (stereo unspecified)	5%	18µM*	4%	?	0%
Nc1ccc2ccccc2c1	17%	·	-1%	?	4%
SMILES	IDH1 R132H inh	ELG1 DNA repair	A549 viability	Nrf2 block	Nrf2 activator
C[C@]12CC[C@H](O)CC1=CCC1C2CC[C@@]2(C)C1C[C@@H]1CC(=O)O[C@@H]12 (stereo partly specified)	-4%	?	3%	18µM*	0%
CN1CC[C@@]2(C)c3cc(O)ccc3N(C)[C@@H]12	30%	·	23µM*	-4%	-2%
CCc1ccc(CNC(=O)C2CCN(C(=O)c3ccc(-n4c(C)cc5ccccc54)s3)CC2)cc1	-16%	·	-29%	18µM*	0%
Cn1c(=O)oc2cc(S(=O)(=O)NCC3CCCO3)ccc21 (stereo unspecified)	0%	·	?	-2%	0%
CC(C)Cn1c(O)c(N=NC(=O)c2cccc(S(=O)(=O)N3CCCCC3)c2)c2ccccc21	-2%	?	?	21µM*	2%
Cc1cccn2c(=O)c3c(nc12)N1CCc2ccccc2C1C1(C3)C(=O)NC(=O)N(C)C1=O (stereo unspecified)	8%	13µM*	3%	?	-1%
Nc1nnc(Sc2ncccc2[N+](=O)[O-])s1	-2%	-15%	-2%	4%	?
C[C@]12CC[C@H]3C(CCC4(O)CC(O)CC[C@]34C=O)C1=CC[C@H]2c1ccc(=O)oc1 (stereo partly specified)	10%	?	-25%	?	-3%
CCOC(=O)C1=Nc2ccccc2/C1=C\c1c(O)n(C)c(=O)n(C)c1=O	-3%	21µM*	7%	-3%	4%
COc1cccc(CN2CCC(n3nccc3NC(=O)CCOc3ccccc3)CC2)c1O	-5%	·	-14%	?	0%
O=C(Nc1ccc(Cl)c(C(F)(F)F)c1)c1ccc2c(c1)CCN2S(=O)(=O)c1ccccc1	-11%	·	-19%	?	-1%
CN(CCc1ccccn1)Cc1ccc(Cl)cc1	14%	·	?	?	0%
C/C(=C\c1ccc(N(C)C)cc1)[N+](=O)[O-]	2%	?	?	23µM*	?
Cc1ccc(C)c(CN2C(=O)c3ccccc3S(=O)(=O)c3ccc(C(=O)N4CCCCCC4)cc32)c1	·	·	-28%	21µM*	5%
O=C1C=CC2C3C(=O)N(c4ccccc4)C(=O)C3C1N2Cc1ccccc1 (stereo unspecified)	-18%	·	0%	13%	?
Nc1nonc1-n1nnc(C(=O)N/N=C/c2ccc3c(c2)OCO3)c1CSc1ccccc1	-4%	-3%	-8%	?	0%
O=C(Cn1ncc2c3ccccc3n(Cc3ccc(F)cc3)c2c1=O)N1CCC2(CC1)OCCO2	1%	21µM*	-6%	?	3%
O=C1c2ccccc2C(=O)N1SC1CCCCC1	0%	?	-1%	11%	1%

Screening results from PubChem BioAssay.
